Data as given in the supplement of paper PMC6555819.

Tests used:
Assay in all cases: PBM binding z-score (relative to random genomic background probes); higher = stronger binding; sequences stand for … in GC…GCGATTGACAGCGTAGAATGAAGG
[1] = tested on: RARb homodimer (NR concentration 270 nM)
Summary of the method: (§1)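 Binding buffer was PBS pH 7.4 with 2% milk, 0.02% Triton X-100, 1 mM DTT, 0.2 mg/mL BSA and 0.4 mg/ml salmon testes DNA. In it, ligand-free nuclear receptor dimers were incubated 1 h on custom Agilent 4×180K protein-binding microarrays carrying double-stranded probes. Antibodies against each partner (one per run) detected binding, and z-scores were calculated against random background probes after regression normalization of scanned fluorescence.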

[2] = tested on: RARg:RXRa (NR concentration 270 nM, RXRa partner concentration 90 nM)
Summary of the method: as §1

[3] = tested on: RARg homodimer (NR concentration 270 nM)
Summary of the method: as §1

[4] = tested on: RXRa DBDmut IVT, anti-RXR (DBD mutation: RXRa K156A/R161A, NR concentration 90 nM)
Summary of the method: as §1

[5] = tested on: RXRa homodimer (NR concentration 180 nM)
Summary of the method: as §1

[6] = tested on: THRa:RXRa (NR concentration 90 nM, RXRa partner concentration 90 nM)
Summary of the method: as §1

[7] = tested on: THRa homodimer (NR concentration 90 nM)
Summary of the method: as §1

[8] = tested on: VDR:RXRa (NR concentration 270 nM, RXRa partner concentration 90 nM)
Summary of the method: as §1

[9] = tested on: VDR homodimer (NR concentration 270 nM)
Summary of the method: as §1

Sequence	PBM binding z-score [1]	PBM binding z-score [2]	PBM binding z-score [3]	PBM binding z-score [4]	PBM binding z-score [5]	PBM binding z-score [6]	PBM binding z-score [7]	PBM binding z-score [8]	PBM binding z-score [9]
TAGCCTAGGTCATGCGGGCCAGTATTGTGTCGGC	3.12	3.74	4.11	0.382	2.52	3.05	1.08	2.92	0.379
CCTGGGAGGACAACAGGAGGTCAGAGCTGCCAGA	3.72	3.71	3.6	-0.219	2.29	3.05	1.32	1.99	1.37
AGAATGAGCTTACCAAAGATCAGGGAAACGCTTG	-0.958	-0.0102	-0.129	-0.777	0.323	-0.369	-0.963	-0.591	-0.938
GCTGCCAGGTCAACTGATGGTCAGCTAAAGCTCG	3.58	5.49	5.38	1.94	3.81	3.68	2.18	2.62	0.679
GCTGGTAGGTCAACTGATGGTCAGCTAAAGCTCG	3.79	5.73	5.34	1.57	3.65	2.54	0.0326	2.01	0.11
GCATATAGGTAATACAAGGTGAAAGTCCGATTGT	1.03	0.625	0.545	0.387	0.694	4.31	1.08	0.299	0.356
ATCGAAAGGTCGACGTGAGTATAGAGAAAGGGAA	2.07	3.93	3.91	1.34	3.94	1.79	-0.87	2.53	0.464
ACTCGGAGGACGAAGGTCAGAGCTACGCCAGTGA	2.86	2.9	2.48	0.315	2.01	1.64	-0.396	1.15	0.109
GCGACGGGGGCATCAGCAGGTTACCATAACTTAA	2.43	5.01	2.7	3.03	3.26	3.25	1.61	3.67	1.88
CGTCAAAATTCAAGGTAACGTAACAGAAAGCAGC	0.985	0.175	0.447	-0.0025	0.308	1.64	1.15	0.111	0.24
GCTATTAGTTGAACGGGCAACCGAATGATTCTCG	-0.0848	-0.133	0.229	0.557	-0.15	-0.33	-0.617	-0.187	-0.439
CCGACTGGGGCATAAGGTTACCAAAAGCCAGCCC	1.97	1.72	0.905	-0.369	1.3	2.24	1.14	0.198	0.0369
TCTTGTAGATCAGCAGGTGAAGAAAGCTGGCCAA	-0.153	-0.237	-0.356	0.475	0.184	0.0556	-0.332	0.208	-0.766
TCTTGTAGATCAAGCAGGTTACGAAAGCCTGAGT	0.377	0.206	-0.118	0.652	0.618	0.537	-0.421	0.633	-0.206
TCTATTAGTTGATTAGGGCAACCGTAACAGCGGA	0.955	0.567	0.671	1.16	0.558	0.75	0.547	0.769	0.281
TCTATTAGTTGATTCGGGCAACCGAAACAGCGGA	0.249	0.385	0.285	1.15	0.328	0.247	0.0848	0.506	0.228
CTCGAAAGGTCGTGCTCAGGTGTGTATACCAAAC	2.72	4.45	3.62	2.5	4.71	3	0.4	3.31	0.893
ATCGAAAGGTCTAGGTGAGTATAGAGAAAGGGAA	1.12	1.23	1.3	0.133	0.532	0.835	0.338	0.435	-0.115
TCTTGTAGATCAGCAGGTCAAGAAAGCTGGCCAA	2.13	2.22	1.55	0.289	2.05	1.89	0.0646	1.17	0.194
AGAATGAGGGTATACGTAGATCAGGGAAGAAAGT	0.451	0.26	0.277	0.799	0.262	0.252	0.0652	0.239	0.45
CGTCCAAGGTCAATGCTAGGTCATTGAAAGCATT	4.92	7.82	7	3.83	6	4.65	3.74	5.84	4.05
ACTAGCAGGCCAAGGGTCACACAAGATTAGTCCG	4.06	4.6	4.2	0.3	4.68	3.16	0.442	3.53	1.42
CGAACTAGGTCATTGACAGGACCGTGAATAGTAA	2.09	3.59	3.95	2.37	2.17	2.32	0.476	1.51	1.15
CGTCCAAGGTCAACGTCAGTGAAAGAGACTCGAA	3.98	6.3	7.13	3.49	6.13	4.04	2.55	4.05	1.8
ATATGTAGGTTATCGGGTAATTCAGTTTGCGCAT	0.9	0.94	0.821	0.617	1.05	1.29	1.26	1.54	1.3
CCTAGGAGGCCAGGGTCACTCAAGCATTTCGCTT	2.95	2.9	2.55	-0.274	3.08	2.8	0.866	2.44	1.02

Sequence	PBM binding z-score [1]	PBM binding z-score [2]	PBM binding z-score [3]	PBM binding z-score [4]	PBM binding z-score [5]	PBM binding z-score [6]	PBM binding z-score [7]	PBM binding z-score [8]	PBM binding z-score [9]
CCTAGCATGCCAGGGTCACTCAAGCATTTCGCTT	2.54	2.81	2.01	0.413	3.35	2.95	1.01	2.59	0.827
ATCTCTAGGTAACCAACTTCAGTGAATGCCGAAC	0.171	0.209	0.26	0.264	0.158	0.65	0.878	0.0615	0.195
GCTGCTAGGTCAACTGATGGTCAGCTATAGCTCG	3.72	5.34	5.69	1.79	3.41	3.03	1.11	1.82	-0.0243
ACTCGGAGGACAATGGTCAGAGCTACGCCAGTGA	0.454	0.217	0.925	0.216	-0.0471	0.235	-0.526	-0.697	-0.36
CCTCGGAGGACAACAGGAGGACAGAGCTGCCAGA	1.1	1.11	1.41	-0.107	0.167	1.61	0.577	-0.461	0.157
ATCGAAAGGTCGTGAGGTCAGTATACAGAAAGGC	4.83	6.17	5.53	2.13	6.57	4.25	3.19	5.51	3.51
GCGACTGGGGCATCAGCTGGTTACCATAACTTAA	0.0831	0.0774	0.0488	-0.446	-0.273	-0.306	-0.655	-0.49	-0.58
GCTGCTAGGTCAGGTTGGTTAGCTAACGGGTACG	2.43	2.43	3.37	0.744	0.769	1.77	0.549	0.262	0.682
CCAGACAGGTGAAAGGTAACTTAGTCTGGTACGC	0.975	1.23	0.78	0.208	2.05	0.818	-0.205	0.744	-0.23
GCTGCTAGGGCAACTGATGGTCAGCTAAAGCTCG	0.973	0.792	1.27	-0.0325	-0.494	-0.0894	-1.3	-0.881	-1.03
ACTAGCAGGCAAAGGGTCACTCAAGATTAGTCCG	3.87	3.98	3.89	0.88	4.31	2.58	0.198	2.98	1.57
TGAATGAGGTTATAGGATCAGGGAACGTTGCAAA	0.349	1.53	0.884	0.852	2.42	2.12	0.489	1.13	0.329
CGAACGAGGGCTTGAGTTGATAGCAAATGCCGAT	-0.757	-0.238	-0.288	0.344	-0.152	-0.359	-0.618	-0.282	-0.163
GGAACGAGGGCGAAGTTGATAGCATCTGTCGACG	-0.341	0.0412	0.2	1.17	0.297	-0.192	-0.526	-0.285	0.152
TCTTGTAGATCAGCAGGGTAAGAAAGCTGGCCAA	-0.187	-0.327	-0.5	0.581	-0.0542	-0.165	-0.567	0.195	-0.255
AGTCAAGGTTCAGGACGAGGTAACGTAAAGCACG	1.55	3.45	2.41	2.61	2.19	3.55	1.75	2.03	2.25
GCTTGTAGATCAAGGTTAAGACAGACTAAGCTAA	0.562	0.461	0.497	-0.0408	0.989	1.27	-0.0509	0.166	0.0668
ATCTCTAGGTATCCAAGTTCAGTGAATGCCGAAC	1.46	0.373	0.76	0.842	0.354	0.837	0.736	2.38	2.5
ACTATTAGCTGACTTAGGGCAACCGATACGACGC	0.665	0.504	0.628	0.619	0.197	0.454	0.576	-0.114	-0.00444
CCTAGTTGGCCAGGAGGTCACACACCGGATATGA	4.01	4.27	3.43	0.6	4.51	3.54	2.38	3.63	2.16
TCTTGTAGATCAAGCAAGTTAAGAAAGCCTGAGT	-0.703	-0.21	-0.386	0.582	-0.066	0.341	-0.759	0.328	-0.186
CCGTGTAGGTTATGGGGCATTCAGGCAACGGTGA	1.3	0.81	0.846	-0.509	0.777	0.703	0.635	0.11	0.353
TCGAGTAAGTTAGTCGGGGCATTCAGCCAACATA	-0.375	-0.647	-0.674	0.38	-0.255	0.0972	-0.58	-0.133	-0.125
CGTCCAAGGTCGGAGAGGTCAGTGAATGCCGAGT	4.01	4.23	4.66	2.06	3.74	3.34	1.31	6.04	3.93
CCTAGCAGCCCAATCTGGGTCACTCAAGGCTTGA	1.77	0.615	0.301	-0.241	0.56	2.28	0.424	0.11	-0.324
TCTGCTAGGTCCGTTGGTCAGCTAACGAGCTGCC	-0.396	-0.454	-0.542	0.392	-0.5	-0.748	-1.13	-0.499	-0.592
